# LmPK inhibitor: qHTS Assay for Inhibitors of Leishmania Mexicana Pyruvate Kinase (LmPK); Q27686; purified LmPK, Kinase-Glo ATP luminescence, 1 h; Potency, µM (highest dose often 57.5 µM), for inactives: top-dose activity change, negative = inhibition, usual class: inhibitors; hit rate 0.37% among 290,000; AID 1721, 2009; further: potency means the concentration at half of the fitted maximal effect; on the % scale 0 is the no-effect control and ±100 the full control effect
# Target sequence (Q27686 whole entry, looked up): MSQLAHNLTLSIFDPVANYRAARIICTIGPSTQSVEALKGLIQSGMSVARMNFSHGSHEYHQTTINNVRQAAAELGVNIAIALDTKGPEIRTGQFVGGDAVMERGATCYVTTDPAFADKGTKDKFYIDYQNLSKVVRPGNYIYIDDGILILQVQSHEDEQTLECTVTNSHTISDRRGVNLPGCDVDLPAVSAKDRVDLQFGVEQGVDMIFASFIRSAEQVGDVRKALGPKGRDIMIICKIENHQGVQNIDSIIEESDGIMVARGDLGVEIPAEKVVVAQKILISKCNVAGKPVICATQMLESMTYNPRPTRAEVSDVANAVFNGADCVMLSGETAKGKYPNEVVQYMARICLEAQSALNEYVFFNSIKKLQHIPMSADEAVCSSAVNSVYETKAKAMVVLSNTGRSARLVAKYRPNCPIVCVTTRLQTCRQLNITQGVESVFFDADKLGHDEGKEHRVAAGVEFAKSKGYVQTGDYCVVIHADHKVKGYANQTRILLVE
#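 qHTS format; LmPK 0.1 nM; substrates PEP 0.5 mM and ADP 0.1 mM. One-hour room-temperature incubation, then coupled luciferase luminescence; 0.5 nM enzyme wells mark activation.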
# TbPYK inhibitor: qHTS of Trypanosoma Brucei Inhibitors; pyruvate kinase (Trypanosoma brucei), Q57TT1; TbPYK enzyme, Kinase-Glo Plus ATP luminescence, 45 min; Potency, µM (top dose mostly 76.8 µM), for inactives: top-dose activity, negative = inhibition, actives largely listed as inhibitors; hit rate 0.12% among 410,000; further: potency means the concentration at half of the fitted maximal effect; on the % scale 0 is the no-effect control and ±100 the full control effect; nearly all actives have a fitted effect of over 50% in size
#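 Activity of T. brucei pyruvate kinase was followed by Kinase-Glo Plus luminescence after the enzyme reacted 45 min at room temperature with 130 uM ADP (final) and substrate. Test compounds were added before ADP at multiple concentrations.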
# CHX counter: Cycloheximide Counterscreen for Small Molecule Inhibitors of Shiga Toxin; cell reporter, cycloheximide protein synthesis inhibition counterscreen; max response, %; hit rate 12% among 300,000; in the data active means max response mostly above about 13%, no sharp cut-off; inactive means mostly below about 14%; further: read at 38.3 µM for the half of the compounds with a filed dose; 0% is about no effect
# Shiga toxin inh: A qHTS for Small Molecule Inhibitors of Shiga Toxin; Vero cells, Shiga toxin protein synthesis inhibition reporter; inhibition, % at 38.7 µM; hit rate 9.2% among 290,000; AID 2315, 2010; in the data active means inhibition mostly above about 28%, no sharp cut-off; inactive means mostly below about 43%; further: 0% is about no effect
# Giardia FBPA inh: qHTS Assay for Inhibitors of Fructose-1,6-bisphosphate Aldolase from Giardia Lamblia; purified Giardia FBPA; Potency, µM (titrated, usually from 59.6 µM), for the others: at the top dose activity, negative = inhibition, most hits filed as inhibitors; hit rate 0.71% among 290,000; further: potency means the concentration at half of the fitted maximal effect; on the % scale 0 is the no-effect control and ±100 the full control effect; nearly all actives have a fitted effect of over 55% in size
#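 40 nM FBPA preincubated 10 min at RT with compound (up to 57.5 uM final), then substrate plus GAPDH/TPI/NAD/arsenate coupling and diaphorase/resazurin added. Fluorescence read after 20 min at RT, 525/598 nm.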
# Sm TGR block: qHTS Assay for the Inhibitors of Schistosoma Mansoni Peroxiredoxins; Potency, µM (highest dose often 114 µM), inactives show top-dose activity change, negative = inhibition, hits mostly inhibitors; purified TGR, DTNB reduction, TNB absorbance 405 nm; Schistosoma mansoni thioredoxin glutathione reductase (TGR), Q962Y6; hit rate 3% among 360,000; further: potency means the concentration at half of the fitted maximal effect; on the % scale 0 is the no-effect control and ±100 the full control effect; nearly all actives have a fitted effect of over 60% in size
#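 First, TGR (20 nM dispensed) and NADPH were mixed with compound. Second, a 15 min room-temperature incubation followed. Third, further NADPH and then DTNB were added to start the reaction. Finally, TNB absorbance was monitored kinetically.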
# Active calls of the source: *; ? = inconclusive; / = not tested or not shown; [ ] = remark or other dose. The full list was thinned out, with hits kept by preference. Unless noted, the call rests on the fitted dose curve; in most records, active means well fitted curve in the direction sought with a large enough effect; inconclusive means small, poorly fitted or top-dose-only effect, or another doubt; inactive means no such curve, though single readings can be large; an effect the other way counts as inactive or inconclusive.
SMILES,LmPK inhibitor,TbPYK inhibitor,CHX counter,Shiga toxin inh,Giardia FBPA inh,Sm TGR block
Cc1ccc(C(=O)Nc2ccc(-c3nc4ccccc4o3)cc2)cc1Cl,/,-1%,/,/,/,2%
COc1ccc(NC(=O)CSc2nccn2-c2ccccc2)cc1,2%,0%,22*,39,2%,7%
Cc1ccc(C)c(S(=O)(=O)N2CCCC2CNC(=O)C(=O)NCC2CCCO2)c1 (stereo not given),/,-3%,/,/,/,-1%
Cc1occc1C(=O)N/N=C/C=C\c1ccccc1[N+](=O)[O-],-4%,-7%,30*,70*,-12%,-22%
CC1=NOC2(C1)N(C)c1ccccc1C2(C)C (stereo not given),-2%,-4%,12,24,19%,-9%
CC(O)CN1C(=O)C(CC(=O)Nc2ccc(Cl)cc2)SC1=Nc1ccccc1 (stereo not given),0%,-10%,-3,-2,-8%,18µM*
Cc1ccc2c(COC(=O)CNS(=O)(=O)c3ccccc3)cc(=O)oc2c1,/,9%,/,/,/,/
COc1ccc(CCNS(=O)(=O)c2cc(-c3cc(C)no3)ccc2OC)cc1OC,/,1%[15.4 µM],/,/,/,7%
C[C@@](N)(C(=O)O)c1cccc(CC(=O)O)c1,/,/,/,/,1%,/
CCc1ccc(CNCc2cccs2)cc1,-5%,1%,29*,55*,-3%,/
c1cncc(CNc2nc(-c3cccnc3)nc3ccccc23)c1,0%,1%,-4,-10,-2%,3%
COc1ccc(NC(=O)Nc2cc(C)ccc2F)cc1,?,-13%,26*,34,-3%,-7%
O=C(CN1CCCC1)Nc1ccc(-c2nc3cc(NC(=O)CN4CCCC4)ccc3o2)cc1,6%,3%,33*,73*,-2%,-8%
Nc1ccc2cccc(O)c2c1,/,2%,/,/,/,/
COc1ccccc1/C=C1\SC(N2CCC(C)CC2)=NC1=O,-3%,8%,26*,57*,7%,4%
Cc1cc(NC(=O)c2ccco2)ccc1NC(=O)c1ccco1,?,-17%,22,71*,-7%,-1%
CC1=C(C(=O)Nc2cccnc2)C(c2ccccc2)n2nc(-c3ccc(O)cc3)nc2N1 (stereo not given),/,0%,/,/,/,1%
Cc1cccc(-n2nnnc2S(C)(=O)=O)c1,/,-8%,/,/,/,2.5µM*
Cc1[nH]cnc1CSCc1ccc(Cl)cc1,3%,4%,23*,73*,-9%,-4%
Cc1ccc(N=C2CCCCCN2C)c(C#N)c1,0%,5%,2,7,-5%,-5%
COc1ccc(CNCc2ccco2)cc1OCc1ccccc1,1%,2%,41*,90*,?,-6%
N#CCSc1nnc(-c2ccc3c(c2)OCO3)o1,4%,-2%,14*,24*,3%,7%
COc1cccc(OC)c1-c1cc(C(=O)NC2(C(=O)O)C3CC4CC(C3)CC2C4)nn1-c1ccc(C(=O)N(C)CCCN(C)C)cc1C(C)C (stereo not given),/,/,-3,-2,4%,/
COc1cccc([C@@H]2Oc3ccc(Br)cc3C[C@H]2OC(=O)Nc2ccc(OC(F)F)cc2)c1,/,/,/,/,12%,/
CCNC(=O)C1CCCN(C(=O)c2ccc(C(=O)OC)cc2)CC1 (stereo not given),/,0%,/,/,/,/
CCOC(=O)N1CCC2(CC1)C(C#N)=C(N)OC1=C2C(=O)CC(C)(C)C1,-1%,-21%,-2,-2,2%,1%
O=C(N/N=C/c1ccc(N2CCOCC2)o1)c1cccc(C(F)(F)F)c1,-1%,?,-2,-3,?,11µM*
O=[N+]([O-])c1cccc(N=Cc2ccccc2)c1,/,3%,/,/,/,/

# Assay outcomes from PubChem BioAssay.
